Measured values as given in PubChem BioAssay (NCATS).
Several values for one entry are separate records, joined by “and”; a condition that tells them apart may be missing. Equal entries are not always repeated. Records with an inconclusive call do not appear. Where a call stands in place of a potency, no number is given. A number with no mark means an inactive call. Activity calls are given as the source filed them. Calls follow the shape of the dose curve; as a rule, active = well fitted inhibition curve with a large enough effect; inconclusive = small, poorly fitted or top-dose-only effect; inactive = flat fitted curve, though single readings scatter. Where a SMILES comes first, the peptide text is derived from it. Bridges are numbered along the chain shown (N, C = ends). [ ]: non-standard residue; d: D form. The star is where a group is joined. ξ: configuration not given here. Dab(CH2SO3H) = N[C@@H](CCNCS(=O)(=O)O)C(=O)O; ξPhe(βξ-Me) = CC(c1ccccc1)C(N)C(=O)O; X3 = CC[C@@H](C)CCCCC(=O)*; Dab = NCC[C@H](N)C(=O)O; GABA = NCCCC(=O)O

Test: P-glycoprotein substrates identified in KB-8-5-11 adenocarcinoma cell line, qHTS therapeutic library screen (AID 1346987); also: nearly all actives have a fitted effect of over 65% in size
Details: KB-8-5-11 (P-gp overexpressing) viability, CellTiter-Glo, 72 h; series mostly up to 44.5 µM
Summary of the method: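 Compounds are pinned in dose-response onto KB-8-5-11 cells (500 cells/well, colchicine-free medium) and left 72 h at 37 degree C. CellTiter-Glo luminescence then yields AC50 values.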
Potency is read from the fitted curve at half-maximal effect.

**Q.** With `C[C@]12CCC(=O)C=C1[C@@H](O)C[C@@H]1[C@@H]2[C@@H](O)C[C@@]2(C)[C@H]1CC[C@]2(O)C(=O)CO` as the compound, how does the Potency read?
**A.** The Potency was “inactive”.

**Q.** With `C[C@@H]1CC[C@]2(C(=O)O[C@@H]3O[C@H](CO)[C@@H](O)[C@H](O)[C@H]3O)CC[C@]3(C)C(=CCC4[C@@]5(C)C[C@@H](O)[C@H](O)C(C)(C)C5CC[C@]43C)C2[C@]1(C)O` (stereo partly drawn) as the compound, how does the Potency read?
**A.** Its Potency is “inactive”.

**Q.** For `COc1cc(C2OCC3C(c4ccc(OC5OC(CO)C(O)C(O)C5O)c(OC)c4)OCC23)ccc1O` (stereo not drawn), which Potency is on record?
**A.** Its Potency is “inactive”.

**Q.** Which Potency does the source give for `COc1ccc(C[C@@H](C)NC[C@H](O)c2ccc(O)c(NC=O)c2)cc1` here?
**A.** Its Potency is “inactive”.

**Q.** With `COc1cc(C2Oc3c(O)cc(CCCO)cc3C2CO)ccc1O[C@H]1O[C@H](C)[C@@H](O)[C@H](O)[C@@H]1O` (stereo partly drawn) as the compound, how does the Potency read?
**A.** The Potency was “inactive”.

**Q.** Which Potency does the source give for `NC(=O)c1cccc(-c2cc(O)cc(OC(=O)NC3CCCCC3)c2)c1` here?
**A.** The Potency was “inactive”.

**Q.** For `CCNC(=O)[C@@H]1CCCN1C(=O)[C@H](CCCN=C(N)N)NC(=O)[C@H](CC(C)C)NC(=O)[C@@H](C)NC(=O)[C@H](Cc1ccc(O)cc1)NC(=O)[C@H](CO)NC(=O)[C@H](Cc1c[nH]c2ccccc12)NC(=O)[C@H](Cc1cnc[nH]1)NC(=O)[C@@H]1CCC(=O)N1`, which Potency is on record?
**A.** Its Potency is “inactive”.

**Q.** With `CO[C@H](C(=O)[C@@H](O)[C@@H](C)O)C1Cc2cc3cc(O[C@H]4C[C@@H](O[C@H]5C[C@@H](O)[C@H](O)[C@@H](C)O5)[C@@H](O)[C@@H](C)O4)c(C)c(O)c3c(O)c2C(=O)[C@H]1O[C@H]1C[C@@H](O[C@H]2C[C@@H](O[C@H]3C[C@](C)(O)[C@H](O)[C@@H](C)O3)[C@H](O)[C@@H](C)O2)[C@H](O)[C@@H](C)O1` (stereo partly drawn) as the compound, how does the Potency read?
**A.** Its Potency is “inactive”.

**Q.** With `CCCCC(=O)O[C@]1(C(=O)CO)[C@H](C)C[C@H]2[C@@H]3CCC4=CC(=O)C=C[C@]4(C)[C@@]3(F)[C@@H](O)C[C@@]21C` as the compound, how does the Potency read?
**A.** Its Potency is “inactive”.

**Q.** For `COc1cc([C@H]2OC[C@@H]3[C@@H](c4ccc(O[C@@H]5O[C@H](CO)[C@@H](O)[C@H](O)[C@H]5O)c(OC)c4)OC[C@]23O)ccc1O`, which Potency is on record?
**A.** Its Potency is “inactive”.

**Q.** With `CC1=C(/C=C/C(C)=C/C=C/C(C)=C/C=C/C=C(C)/C=C/C=C(C)/C=C/C2=C(C)CCCC2(C)C)C(C)(C)CCC1` as the compound, how does the Potency read?
**A.** Its Potency is “inactive”.

**Q.** With `COC(=O)C1=CO[C@@H](O[C@@H]2O[C@H](CO)[C@@H](O)[C@H](O)[C@H]2O)[C@@H]2[C@@H](C(=O)OC)[C@@H](O)C(O)[C@H]12` (stereo partly drawn) as the compound, how does the Potency read?
**A.** The Potency was “inactive”.

**Q.** For `COc1cc(/C=C/c2cc(O)cc(O[C@@H]3O[C@H](CO)[C@@H](O)[C@H](O)[C@H]3O)c2)ccc1O`, which Potency is on record?
**A.** The Potency was “inactive”.

**Q.** For `CC[C@@H](C)CCCCC(=O)N[C@@H](CCNCS(=O)(=O)O)C(=O)N[C@H](C(=O)N[C@@H](CCNCS(=O)(=O)O)C(=O)N[C@H]1CCNC(=O)[C@H]([C@@H](C)O)NC(=O)[C@H](CCNCS(=O)(=O)O)NC(=O)[C@H](CCNCS(=O)(=O)O)NC(=O)[C@H](CC(C)C)NC(=O)[C@@H](CC(C)C)NC(=O)[C@H](CCNCS(=O)(=O)O)NC1=O)[C@@H](C)O` (X3-[Dab(CH2SO3H)]T[Dab(CH2SO3H)][Dab][Dab(CH2SO3H)][dL]L[Dab(CH2SO3H)][Dab(CH2SO3H)]T; lactam 4-C), which Potency is on record?
**A.** The Potency was “inactive”.

**Q.** For `CC1=C2C=C(CO)C(CO)CCC2(C)CCC1=O` (stereo not drawn), which Potency is on record?
**A.** The Potency was “inactive”.

**Q.** With `COC(=O)[C@@]1(C)CC[C@]2(C(=O)O[C@@H]3O[C@H](CO)[C@@H](O)[C@H](O)[C@H]3O)CC[C@]3(C)C(=CCC4[C@@]5(C)CC[C@H](O[C@@H]6O[C@H](C(=O)O)[C@@H](O)[C@H](O)[C@H]6O)C(C)(C)C5CC[C@]43C)[C@@H]2C1` (stereo partly drawn) as the compound, how does the activity change, negative = cytotoxicity read?
**A.** The activity change, negative = cytotoxicity was -9.96% [at 9.29 µM].

**Q.** With `Cc1c(C)c2c(c(C)c1O)CC[C@@](C)(CCC[C@H](C)CCC[C@H](C)CCCC(C)C)O2` as the compound, how does the Potency read?
**A.** Its Potency is “inactive”.

**Q.** With `CC(C)(O)C1CCC2(C)C3C(O)C4C(C13)C42CO` (stereo not drawn) as the compound, how does the Potency read?
**A.** Its Potency is “inactive”.

**Q.** For `C[C@H]1C[C@H]2[C@@H]3CCC4=CC(=O)C=C[C@]4(C)[C@@]3(F)[C@@H](O)C[C@]2(C)[C@@]1(O)C(=O)CO`, which Potency is on record?
**A.** Its Potency is “inactive”.

**Q.** With `OCC1OC(Oc2cc(O)c3c(c2)OC(c2ccc(O)cc2)C(O)C3)C(O)C1O` (stereo not drawn) as the compound, how does the Potency read?
**A.** The Potency was “inactive”.

**Q.** For `CC1CCC2(NC1)OC1C(=O)C3C4CCC5CC(O[C@@H]6O[C@H](CO)[C@@H](O)[C@H](O)[C@H]6O[C@@H]6O[C@@H](C)[C@H](O)[C@@H](O)[C@H]6O)CCC5(C)C4CCC3(C)C1C2C` (stereo partly drawn), which Potency is on record?
**A.** Its Potency is “inactive”.

**Q.** With `C=CC1C(O[C@@H]2O[C@H](CO)[C@@H](O)[C@H](O)[C@H]2O)OC=C(C(=O)OC)C1Cc1nccc2c1[nH]c1ccccc12` (stereo partly drawn) as the compound, how does the Potency read?
**A.** The Potency was “inactive”.

**Q.** With `C/C=C1/[C@H](O[C@@H]2O[C@H](CO)[C@@H](O)[C@H](O)[C@H]2O)OC=C(C(=O)OC)[C@H]1CC(=O)O[C@@H]1O[C@H](CO)[C@@H](O)[C@H](O)[C@H]1O` as the compound, how does the Potency read?
**A.** Its Potency is “inactive”.

**Q.** For `CC(=O)OCC1=C[C@H](O)[C@@H]2C(C(=O)O)=CO[C@@H](O[C@@H]3O[C@H](CO)[C@@H](O)[C@H](O)[C@H]3O)[C@H]12`, which Potency is on record?
**A.** The Potency was “inactive”.

**Q.** Which outcome does the source give for `CC(=O)O[C@@H]1C[C@]2(C)[C@@]3(CCC4[C@@]5(C)CC[C@H](O[C@@H]6O[C@H](C(=O)O)[C@@H](O)[C@H](O[C@@H]7O[C@H](CO)[C@H](O)[C@H](O)[C@H]7O[C@@H]7O[C@@H](C)[C@H](O)[C@@H](O)[C@H]7O[C@@H]7OC[C@](O)(CO)[C@H]7O)[C@H]6O[C@@H]6O[C@H](CO)[C@H](O)[C@H](O)[C@H]6O)C(C)(C)C5CC[C@]42C)O[C@@H](O)[C@]12C3CC(C)(C)[C@@H](OC(=O)/C=C/c1ccc(O)c(O)c1)[C@@H]2OC(=O)/C=C/c1ccccc1` (stereo partly drawn) here?
**A.** Its outcome is “inactive [at 9.29 µM]”.

**Q.** For `COC(=O)C1C(CC(C)=O)C=CC(O)C12Oc1cc(C)cc(O)c1C2=O` (stereo not drawn), which Potency is on record?
**A.** The Potency was “inactive”.

**Q.** With `COc1cc(O[C@@H]2O[C@H](CO)[C@@H](O)[C@H](O)[C@H]2O)c(CCC(=O)OC[C@H]2O[C@@H](Oc3cc(OC)c(C4OC(=O)C(C)(O)C4O)cc3CCC(=O)O)[C@H](O)[C@@H](O)[C@@H]2O)cc1C1OC(=O)C(C)(O)C1O` (stereo partly drawn) as the compound, how does the outcome read?
**A.** The outcome was “inactive [at 9.29 µM]”.

**Q.** For `C[C@@H]1CC[C@]2(C(=O)O)CC[C@]3(C(=O)O)C(=CCC4[C@@]5(C)CC[C@H](O[C@@H]6O[C@@H](C)[C@H](O[C@@H]7O[C@H](CO)[C@@H](O)[C@H](O)[C@H]7O)[C@@H](O)[C@H]6O)C(C)(C)C5CC[C@]43C)C2[C@H]1C` (stereo partly drawn), which Potency is on record?
**A.** The Potency was “inactive”.

**Q.** With `O=C(/C=C/c1ccccc1)OCC1=CC[C@@H]2C(C(=O)O)=CO[C@@H](O[C@@H]3O[C@H](CO)[C@@H](O)[C@H](O)[C@H]3O)[C@H]12` as the compound, how does the Potency read?
**A.** Its Potency is “inactive”.

**Q.** With `CC(C)CC1NC(=O)C(C(C)c2ccccc2)NC(=O)C(C(C)C)NC(=O)C(C)NC(=O)CCCNC(=O)C(Cc2c[nH]c3ccccc23)NC(=O)C(C)NC1=O` (stereo not drawn) (cyclo([GABA]AV[ξPhe(βξ-Me)]LAW); configuration not given here) as the compound, how does the Potency read?
**A.** The Potency was “inactive”.

**Q.** With `CC1(CO)CC2C(O)C(=O)C3(CO)CC3(C)C2C1` (stereo not drawn) as the compound, how does the Potency read?
**A.** The Potency was “inactive”.

**Q.** Which Potency does the source give for `CC[C@H](C)/C=C(C)/C=C/C(=O)Cc1cc(O)c(C)c(O)c1C=O` here?
**A.** Its Potency is “inactive”.

**Q.** For `NCCCC[C@H](NC(=O)[C@@H]1Cc2ccccc2CN1C(=O)CCC(=O)c1ccccc1)C(=O)NCC(c1ccccc1)c1ccccc1`, which Potency is on record?
**A.** The Potency was “inactive”.

**Q.** For `CCc1c(CC(N)=O)c2cc(OCCCP(=O)(O)O)ccc2n1Cc1ccccc1`, which Potency is on record?
**A.** Its Potency is “inactive”.

**Q.** With `COc1cc2c(cc1O)CCN[C@]21CS[C@@H]2c3c(OC(C)=O)c(C)c4c(c3[C@H](COC1=O)N1[C@@H]2[C@H]2c3c(cc(C)c(OC)c3O)C[C@@H]([C@@H]1O)N2C)OCO4` as the compound, how does the Potency read?
**A.** The Potency was 1.46 µM (active) and 1.41 µM (active).

**Q.** Which Potency does the source give for `CC1CCC2(C)C(CC(O)C(O)C23CO3)C1(C)CCC1=CC(O)OC1=O` (stereo not drawn) here?
**A.** The Potency was “inactive”.

**Q.** With `CC(C)C1=CC2=CCC3[C@](C)(CCC[C@@]3(C)C(=O)O)C2CC1=O` (stereo partly drawn) as the compound, how does the Potency read?
**A.** The Potency was “inactive”.

**Q.** Which Potency does the source give for `CN1C(=O)c2ccccc2-n2c(nc3ccccc3c2=O)/C1=C/c1ccccc1` here?
**A.** The Potency was “inactive”.
